Only some compounds are listed: those with a hit (about 18% of all), similar ones and a draw of the others.
TGFb inhibitor: qHTS for Inhibitors of TGF-b. HepG2 CAGA-GFP TGF-b/SMAD3 reporter, GFP fluorescence, 18 h; TGF-beta stimulated, 500 pg/mL final. 410,000 tested, 1.2% active. Potency, µM (titrated, usually from 46.1 µM), hits mostly inhibitors. AID 588855, 2011; note: nearly all actives have a fitted effect of over 65% in size
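HEPG2 CAGA-GFP, 1000 cells/well; 2 h settle, 37 C; cpd via pin tool; TGF-b 500 pg/mL final; 18 h, 37 C; GFP imaging ex488/em500-530; %Activity normalised to -TGF-b and +DMSO controls; CRC fit, curve class.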
DT40 TDP1 no CPT: qHTS for Inhibitors of human tyrosyl-DNA phosphodiesterase 1 (TDP1): qHTS in cells in absence of CPT. Potency, µM (highest dose often 46.2 µM), hits mostly inhibitors. 420,000 tested, 15% active. DT40 Tdp1-/- hTDP1 cells, no CPT, ATP luminescence, 48 h; note: nearly all actives have a fitted effect of over 55% in size
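Compound effects on proliferation are scored in DT40 Tdp1-/-;hTDP1 cells in the absence of CPT. ATP levels (CellTiter-Glo luminescence) are recorded after a ≥48 hr, 37 °C incubation.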
TDP1 block: qHTS Assay for Inhibitors of Tyrosyl-DNA Phosphodiesterase (TDP1); AID 485290, 2010; Tyrosyl-DNA phosphodiesterase 1 (Homo sapiens), Q9NUW8; 350,000 tested, 0.28% active; Potency, µM (top dose mostly 130 µM), actives largely listed as inhibitors; recombinant TDP1, AlphaScreen DNA substrate cleavage; note: nearly all actives have a fitted effect of over 40% in size
Target sequence (Q9NUW8 whole entry, looked up): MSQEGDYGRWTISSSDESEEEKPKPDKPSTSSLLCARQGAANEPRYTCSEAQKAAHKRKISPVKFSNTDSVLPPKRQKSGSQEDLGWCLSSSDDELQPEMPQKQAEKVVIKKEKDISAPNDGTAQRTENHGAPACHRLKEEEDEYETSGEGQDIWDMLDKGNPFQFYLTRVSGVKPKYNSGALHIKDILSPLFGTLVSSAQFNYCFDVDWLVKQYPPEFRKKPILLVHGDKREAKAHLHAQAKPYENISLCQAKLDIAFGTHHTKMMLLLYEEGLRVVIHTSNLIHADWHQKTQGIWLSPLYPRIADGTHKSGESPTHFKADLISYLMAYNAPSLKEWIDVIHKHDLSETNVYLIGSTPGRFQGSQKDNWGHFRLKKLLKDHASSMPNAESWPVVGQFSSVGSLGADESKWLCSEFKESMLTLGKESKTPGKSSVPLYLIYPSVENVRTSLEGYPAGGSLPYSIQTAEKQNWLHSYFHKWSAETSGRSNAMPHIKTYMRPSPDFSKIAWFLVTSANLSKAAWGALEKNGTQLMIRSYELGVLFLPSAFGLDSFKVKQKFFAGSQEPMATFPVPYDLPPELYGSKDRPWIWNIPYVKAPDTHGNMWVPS
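E. coli-derived human Tdp1, 1 nM final. Cpd preinc 15 min RT; substrate 15 nM final, 5 min RT; AS bead mix 10 ug/ml final, 10 min RT. Signal loss = tyrosine-FITC cleavage. No-enzyme wells = max signal.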
IL1B secr inh: qHTS for Inhibitors of Inflammasome Signaling: IL-1-beta AlphaLISA Primary Screen. 360,000 tested, 4.7% active. THP-1 LPS/ATP IL-1B secretion, AlphaLISA, 16 h; stronger effect = lower value. AID 743279, 2014. activity change, % at 57.5 µM; in the data active = activity change below about -50%; inconclusive = mostly about -30% to -49%
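Secreted IL-1B measured by AlphaLISA bead assay after 16 h compound exposure of THP-1 cells; compounds (final up to 57.5 uM) added 1 h before LPS (250 ng/mL) and ATP (1.25 mM) stimulation; lower signal means less secretion.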
DT40 TDP1 CPT: qHTS for Inhibitors of human tyrosyl-DNA phosphodiesterase 1 (TDP1): qHTS in cells in presence of CPT; chicken DT40 Tdp1-/-;hTDP1 cells + 20 nM CPT, ATP luminescence, 48 h; Potency, µM (top dose mostly 46.2 µM), hits mostly inhibitors; 420,000 tested, 12% active; note: nearly all actives have a fitted effect of over 55% in size
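Chicken DT40 Tdp1-/- cells stably complemented with human TDP1 were seeded at 400 cells/well in medium containing 20 nM camptothecin, exposed to pin-transferred compounds, and grown at 37 °C for at least 48 hr. Viability was read as ATP luminescence.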
HepG2 tox: qHTS for Inhibitors of TGF-b: Cytotox Counterscreen | Potency, µM (highest dose often 46.1 µM), usual class: cytotoxic | 410,000 tested, 0.76% active | HepG2 CAGA-GFP viability, ATP luminescence, 18 h
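HepG2 CAGA-GFP cells (1000/well, DMEM with 1% FBS) received compound, then TGF-beta at 500 pg/mL final, and were incubated 18 hours at 37 degrees C. Viability was read by CellTiter-Glo luminescence. Media-only wells were set as complete cell-killing and DMSO as no toxicity.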
A number is an active result; 0 = inactive; ? = inconclusive; - = no result shown; [ ] = dose if it differs, or a comment. Unless noted, calls come from the whole dose curve; as a rule, active = well fitted curve in the direction sought with a large enough effect; inconclusive = small, poorly fitted or top-dose-only effect, or another doubt; inactive = no such curve, though single readings can be large; an effect the other way counts as inactive or inconclusive.

SMILES | TGFb inhibitor | DT40 TDP1 no CPT | TDP1 block | IL1B secr inh | DT40 TDP1 CPT | HepG2 tox
O=C(O)Cn1cc(C(=O)c2cccs2)c2ccccc21 | 0 | 0 | 0 | 0 | ? | 0
CCc1nn(CCCC(=O)NC2CCCCC2C)c(=O)c2cc3occc3n12 (configuration not stated) | ? | 26µM | - | 0 | ? | 0
CCOC(=O)c1c(C)[nH]c(C(=O)N/N=C/c2cccc(OC)c2)c1C | 0 | 14.6µM | 0 | 0 | ? | 0
Cc1ccc(CNC(=O)COCc2cc(-c3ccc4c(c3)OCO4)on2)cc1 | 0 | ? | 0 | - | ? | 0
Cc1cc(C)n(C(C)CNS(=O)(=O)c2ccc(Cl)cc2)n1 (configuration not stated) | 0 | 0 | 0 | 0 | 0 | 0
COc1cc(=O)n2c(c1C(=O)N(C)Cc1nonc1C)CCN(C(=O)c1cc(C)cc(C)c1)CC2 | - | 0 | - | - | 0 | -
C=CCn1cccc(C(=O)Nc2ccc(C)cc2)c1=O | 0 | 0 | - | 0 | 0 | 0
O=C(c1csnn1)N1CCC2(CC1)CN(c1ccccc1)C2 | - | ? | - | - | 16µM | -
Cc1ccc2cc3c(N)nn(C(=O)c4cccc(F)c4)c3nc2c1 | ? | 7.31µM | 0 | - | ? | 0
COc1ccc2cc(C(=O)C3CCCN(C(=O)CSc4nnc(C)o4)C3)ccc2c1 (configuration not stated) | 0 | 21µM | 0 | 0 | 18µM | 0
Cc1cc(C)cc(NC(=O)c2sc3nc4n(c(=O)c3c2C)N=C(c2ccc(F)cc2)CS4)c1 | 0 | 0 | 0 | - | 0 | 0
Cc1cccc(NC(=O)CSc2nc3nc(C)cc(C)n3n2)c1 | ? | 0 | 0 | 0 | 0 | 0
CCc1cc(-c2n[nH]c(CCC(=O)O)c2-c2nc3ccccc3n2C)c(O)cc1O | 0 | 0 | 0 | 0 | 0 | 0
COc1ccc(-c2[nH]ncc2CN2CCN(Cc3cccs3)CC2)c(F)c1 | 0 | ? | 0 | 0 | 0 | 0
CCN1CCN(c2cc(SC(C)C)nc(-c3ccc(OC)cc3)n2)CC1 | ? | ? | 0 | -82 | 23µM | 0
CCN(CC)C(=O)CSc1nc2cc3c(cc2c(=O)n1CCCCCC(=O)NCCc1ccc(OC)c(OC)c1)OCO3 | 0 | 15µM | 0 | - | 15µM | 0
CCc1ccccc1N(CC(=O)N1CCN(c2ccc(F)cc2)CC1)S(C)(=O)=O | 0 | 23µM | 0 | 0 | 15µM | 0
Nc1ccc(Nc2ccccc2N)cc1 | 0 | 10.3µM | 0 | 0 | 5.17µM | 0
O=C(OC1CCOC1=O)c1ccc(Cl)c(S(=O)(=O)N2CCOCC2)c1 (configuration not stated) | 0 | 0 | 28µM | 0 | 0 | 0
Clc1ccc(/C=C/c2nc3ccccc3[nH]2)c(Cl)c1 | ? | 18µM | 0 | ? | 13µM | 0
C[C@@H]1CCN=C(N)S1 | - | 0 | 0 | - | 0 | -
CC(=O)C1=C(O)C(=Cc2ccccc2)OC1=O | 0 | ? | - | 0 | 0 | 0
Oc1ccccc1-n1c(-c2ccccc2)ccc1-c1ccccc1 | 0 | 0 | - | -80 | ? | 0
COc1ccc(Br)c(C(=O)N(C)CC(=O)Nc2ccc(N3CCOCC3)cc2)c1 | 0 | 0 | - | 0 | 0 | 0
COCCNc1nc(Oc2ccc(C(N)=O)cc2)c2sccc2n1 | 0 | ? | - | 0 | ? | 0
SMILES | TGFb inhibitor | DT40 TDP1 no CPT | TDP1 block | IL1B secr inh | DT40 TDP1 CPT | HepG2 tox
CC(C)c1ccc(OCC(=O)N(Cc2ccccc2)c2ccccn2)cc1 | 0 | 16µM | 0 | 0 | 23µM | 0
CC(C)(Oc1ccc(Cl)cc1)C(=O)N(Cc1ccccc1)c1ccccn1 | 0 | 18µM | 0 | 0 | ? | 0
CC(OC(=O)CCOc1ccccc1)C(=O)NC1CC1 (configuration not stated) | 0 | 0 | - | 0 | ? | 0
Cc1ccc(OCCN2C(=O)C(=O)c3cccc(C)c32)cc1 | 0 | 2.9µM | 0 | 0 | 2.3µM | 0
O=[N+]([O-])c1ccc(Cl)c(/C=N/N2CCN(Cc3ccccc3)CC2)c1 | 0 | 0 | 0 | 0 | 0 | 0
CN(C)S(=O)(=O)c1cccc(NC(=S)N/N=C/C(c2ccccc2)c2ccccc2)c1 | 0 | 13µM | 0 | 0 | ? | 0
CCOC(=O)c1cccc(N2C(N)=NC(N)=NC2(C)C)c1 | 0 | 4.11µM | 0 | 0 | 0 | 0
CCCc1nnc(NC(=O)c2cc(=O)c3ccccc3o2)s1 | 0 | 0 | 0 | - | 0 | 0
NNC(=O)COc1ccc2oc3c(c2c1)CCCC3 | 0 | 0 | 0 | 0 | 0 | 0
COC(=O)CSc1nc(COc2ccccc2)nc2ccccc12 | 0 | 0 | - | 0 | 0 | 0
CC1CCCN(S(=O)(=O)c2ccc(C(=O)Nc3nnc(-c4ccco4)o3)cc2)C1 (configuration not stated) | 0 | 7.3µM | 0 | 0 | 8.2µM | 0
C=C(C)CSc1nc2c(c(=O)[nH]c(=O)n2C)n1CCC(C)C | 0 | 16µM | 0 | 0 | 15µM | 0
COc1ccccc1C(=O)NC(CCSC)C(=O)OCC(=O)N1CCN(S(=O)(=O)c2ccc(C)cc2)CC1 (configuration not stated) | 0 | ? | - | 0 | 0 | 0
CCCC(=O)NC(c1cccs1)c1cc([N+](=O)[O-])c2cccnc2c1O (configuration not stated) | 0 | 13µM | 0 | ? | 23µM | 0
CCn1cc(C(=O)Nc2ccc(C(=O)N3CCCC3)cc2)c(=O)c2ccc(C)nc21 | - | - | 0 | - | - | -
COc1ccc(/C=C/C(=O)Nc2ccc(S(=O)(=O)N3CCOCC3)cc2)c(OC)c1 | 0 | 18µM | 0 | 0 | ? | 0
CC12C=C(/C=C/c3ccc(C(F)(F)F)cc3)C(C)(C1)C(c1ccc(C(F)(F)F)cc1)CC2=O (configuration not stated) | - | - | 0[21 µM] | - | - | -
Cc1cc(N2CCN(C(=O)Nc3ccc(F)cc3F)CC2)c2ccccc2n1 | 0 | ? | - | 0 | 0 | 0

Compound activity from PubChem.
